Results filed as inconclusive are left out. Activity calls are given as the source filed them. Rule for the calls, unless noted: active = hit-call score of the fitted dose curve at least 0.9, where 1 is the maximum; inactive = score below 0.9.
Assays:
[1] = CCTE_Shafer_MEA_dev_bursting_electrodes_number: CCTE's Neural Network Formation Assay for Number of Bursting Electrodes, Shafer Lab (AID 2284043; active = hit-call score of the fitted dose curve at least 0.9, where 1 is the maximum)
In short: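 Primary rat cortical neurons plated on 16-electrode MEA wells, exposed from day 0 with compound renewed at DIV 5 and 9. Electrodes bursting ≥1 burst per 2 min counted on days 5, 7, 9 and 12; trapezoidal AUC across days, fitted for loss versus DMSO.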

[2] = CCTE_Shafer_MEA_dev_per_burst_interspike_interval: CCTE's Neural Network Formation Assay for Burst Interspike Interval, Shafer Lab (AID 2284044);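 note: mean spike spacing inside bursts as AUC over recordings on days 5 7 9 12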
In short: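 Primary rat cortical neurons on 48-well MEA plates, exposed from day 0 through day 12, treatment renewed at DIV 5 and 9. Within-burst interspike interval recorded days 5, 7, 9, 12, well-averaged, summarised as AUC; negative fit versus DMSO.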

[3] = CCTE_Shafer_MEA_dev_burst_duration_mean: CCTE's Neural Network Formation Assay for Mean Burst Duration, Shafer Lab (AID 2284045)
In short: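 Primary rat cortical neurons on 48-well 16-electrode MEA plates, exposed from day 0 with renewal at DIV 5 and 9; spontaneous activity recorded on days 5, 7, 9, 12. Well-mean burst duration across bursting electrodes, collapsed as trapezoidal AUC; DMSO baseline.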

[4] = CCTE_Shafer_MEA_dev_interburst_interval_mean: CCTE's Neural Network Formation Assay for Mean Interburst Interval, Shafer Lab (AID 2284046);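 note: well-mean interburst interval of bursting electrodes as AUC over four recording days; curve fitted for decrease in interburst interval relative to DMSO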
In short: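 Developing rat cortical networks on 48-well MEAs receive compound from the day of plating. Burst intervals from each active electrode are averaged per well, and AUC over the recording days is fitted in the negative direction against DMSO.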

[5] = CCTE_Shafer_MEA_dev_inter_network_spike_interval_mean: CCTE's Neural Network Formation Assay for Mean Inter-network Spike Interval, Shafer Lab (AID 2284047)
In short: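 Rat cortical cultures, 1.5 x 10^5 cells/well on 48-well MEA plates; continuous exposure days 0–12, medium and compound refreshed DIV 5, 9. Mean time between consecutive network-spike peaks; AUC across DIV 5/7/9/12; DMSO baseline, negative fitting direction.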

[6] = CCTE_Shafer_MEA_dev_network_spike_peak: CCTE's Neural Network Formation Assay for Mean Number of Electrodes in Network Spike, Shafer Lab (AID 2284049)
In short: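 Network-spike peak electrode count from recordings on days 5, 7, 9 and 12 was combined as trapezoidal area under the curve. Rat cortical cultures were treated continuously from plating, with compound renewed at each feed (DIV 5, 9); fits versus DMSO.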

[7] = CCTE_Shafer_MEA_dev_spike_duration_mean: CCTE's Neural Network Formation Assay for Mean Spike Duration, Shafer Lab (AID 2284051);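 note: mean network spike duration pooled as area under curve over DIV 5 to 12 recordings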
In short: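 Readout is the average length of network spikes, clustered firing across electrodes, summed over DIV 5, 7, 9 and 12 as area under the curve. Neurons from rat cortex developed networks on MEA plates under continuous 12-day exposure.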

[8] = CCTE_Shafer_MEA_dev_network_spike_duration_std: CCTE's Neural Network Formation Assay for Standard Deviation of Network Spike Duration, Shafer Lab (AID 2284052);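 note: area under curve of spike duration SD across recording days 5 to 12; hits are decreases in network spike duration SD versus DMSO vehicle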
In short: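 Read-out is the trapezoidal area-under-the-curve across recordings made on days 5, 7, 9 and 12, fitted in the negative direction against DMSO baseline. Neurons were primary rat cortical cells treated from day 0, with treatment renewed at each feed.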

[9] = CCTE_Shafer_MEA_dev_per_network_spike_spike_number_mean: CCTE's Neural Network Formation Assay for Mean Number of Spikes in a Network Spike, Shafer Lab (AID 2284053)
In short: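 Continuous twelve-day exposure of developing rat cortical networks grown over 16 microelectrodes per well; spontaneous firing is captured at four time points, and the per-network-spike spike number is integrated over development by trapezoidal AUC.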

[10] = CCTE_Shafer_MEA_dev_per_network_spike_spike_percent: CCTE's Neural Network Formation Assay for Percent of Spikes in a Network Spike, Shafer Lab (AID 2284054)
In short: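 Rat primary cortical neurons were grown on 48-well MEA plates (16 electrodes/well), exposed from plating day 0 through day 12, with treatment renewed on DIV 5 and 9. Percent of spikes within 0.05 s network-spike peaks was measured, summarised as AUC across days 5, 7, 9, 12.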

[11] = CCTE_Shafer_MEA_dev_LDH: CCTE's Lactate Dehydrogenase Assay for Cytotoxicity in the Neural Network Formation Assay, Shafer Lab (AID 2284068; active = hit-call score of the fitted dose curve at least 0.9, where 1 is the maximum;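 note: exposure for twelve days from plating with re-dosing on DIV 5 and 9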)
In short: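 Cytotoxicity companion to network-formation recordings: rat cortical neurons received compound over 12 days of development, re-dosed at DIV 5 and 9 feeds. Viability was inferred from LDH enzyme activity relative to DMSO.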

[12] = CCTE_Shafer_MEA_dev_AB: CCTE's Alamar Blue Assay for Cytotoxicity in the Neural Network Formation Assay, Shafer Lab (AID 2284083; active = hit-call score of the fitted dose curve at least 0.9, where 1 is the maximum;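 note: resazurin reduction fluorescence as viability of cultured neurons; twelve days of exposure from plating with re-dosing on DIV 5 and 9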)
In short: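 Fluorescent resazurin reduction serves as the viability read-out, with DMSO as negative control and baseline. Cells were primary rat cortical neurons grown on MEA plates and dosed from day 0 to day 12, treatment renewed on DIV 5 and 9.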

[13] = CCTE_Shafer_MEA_dev_mutual_information_norm: CCTE's Neural Network Formation Assay for Mutual Information Normalization, Shafer Lab (AID 2284091)
In short: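 Primary rat cortical neurons on PEI-coated 48-well MEA plates, 1.5 x 10^5 cells/well, exposed from day 0 through day 12 with re-dosing at DIV 5 and 9. Mutual information between electrodes recorded days 5, 7, 9, 12; trapezoidal AUC, loss-of-signal fit versus DMSO.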

[14] = CCTE_Shafer_MEA_dev_correlation_coefficient_mean: CCTE's Neural Network Formation Assay for Mean Correlation Coefficient, Shafer Lab (AID 2284093)
In short: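 Read-out: well-mean correlation coefficient of spike trains between electrode pairs, collapsed over four recording days as trapezoidal area-under-the-curve. Developing rat cortical neuron networks grown on MEAs received test chemical continuously from plating.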

[15] = TAMU_PeakParms_SingleDonor1434_Chronotropy: Texas A&M University (TAMU) 1.5-hr Human Induced Pluripotent Stem Cell (iPSC)-derived Cardiomyocytes Calcium (Ca+2) Flux Assay for Cardiotoxicity: Chronotropy (changes in peak frequency) (AID 2284217); details: actives raise or lower the signal
In short: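 Beat frequency of single-donor iPSC cardiomyocytes was recorded through a calcium-sensitive dye 1.5 hours after exposure to four concentrations up to 100 uM. An EC05 point of departure was derived.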

[16] = TAMU_HCS_1.5hr_SingleDonor1434_Cytotoxicity: Cytotoxicity Assessment using High-content Screening (HCS) Fluorescent Imaging for the Texas A&M University (TAMU) 1.5-hr Human Induced Pluripotent Stem Cell (iPSC)-derived Cardiotoxicity Assay (AID 2284234; active = hit-call score of the fitted dose curve at least 0.9, where 1 is the maximum)
In short: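 Human iPSC-derived cardiomyocytes dosed at 0.2, 1, 10, 100 uM final (0.5% DMSO) for 90 min at 37 C. Hoechst 33342-stained nuclei counted by 10x high-content imaging; POD is EC10, a 10% drop in total cell count versus DMSO.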

[17] = TAMU_PeakParms_SingleDonor1434_Asystole: Texas A&M University (TAMU) 1.5-hr Human Induced Pluripotent Stem Cell (iPSC)-derived Cardiomyocytes Calcium (Ca+2) Flux Assay for Cardiotoxicity: Asystole (quiescence of beating) (AID 2284328; active = hit-call score of the fitted dose curve at least 0.9, where 1 is the maximum)
In short: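 Donor 1434 iPSC-cardiomyocytes exposed 90 min at 37C, 5% CO2, to 0.2, 1, 10 and 100 uM in 0.5% DMSO. Ca2+ dye fluorescence gave average peak frequency; POD is EC95, a 95% beat-rate drop versus controls.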

Measured: AC50

c1ccc2cc3c(cc2c1)-c1cccc2cccc-3c12
inactive: [1] | [2] | [3] | [4] | [5] | [6] | [7] | [8] | [9] | [10] | [11] | [12] | [13] | [14] | [16] | [17]
active: [15] 9.92 µM
